From PubChem BioAssay AID1159580 (chemical genetic matrix, 2015)
About 2,000 (36%) of roughly 5,500 compounds were called active. Another 18% or so got no clear call; they are omitted. Cut-off read from the data, not from the text of the source: active = normalized growth mostly below about 0.91 (no sharp cut-off); inconclusive = no clear call, values can overlap the other calls; inactive = mostly above about 0.92. The list shows a part of the results.

Assay: chemical genetic growth profiling, strain panel (AID 1159580);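 note: tested at 20 µM; growth read once vehicle control cultures reached saturation at 30 °C; 1 = growth at the plate median or of vehicle wells; lower values mean less growth of the strain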
Settings: S. cerevisiae deletion strains, growth OD

Measured: normalized growth

CC1(C)C(=O)CC[C@@]2(C)C1C[C@@H](O)[C@@]1(C)C3=CC(=O)O[C@@H](c4ccoc4)[C@]3(C)CCC21 (stereo partly drawn)
inactive: locus YAL021C, strain ccr4, stronger effect = lower value 1.02 | locus YAL026C, strain drs2, stronger effect = lower value 1.02 | locus YAL030W, strain snc1, stronger effect = lower value 1.02 | locus YBL061C, strain skt5, stronger effect = lower value 1.03 | locus YBR009C, strain hhf1, stronger effect = lower value 1.01 | locus YBR021W, strain FUR4, stronger effect = lower value 0.967 | locus YBR023C, strain chs3, stronger effect = lower value 1.02 | locus YBR171W, strain sec66, stronger effect = lower value 1.04 | locus YBR229C, strain ROT2, stronger effect = lower value 1.01 | locus YBR231C, strain swc5, stronger effect = lower value 1.01 | locus YBR279W, strain paf1, stronger effect = lower value 1.01 | locus YCL011C, strain gbp2, stronger effect = lower value 1.02 | locus YCL016C, strain dcc1, stronger effect = lower value 1.02 | locus YCL029C, strain bik1, stronger effect = lower value 0.999 | locus YCL069W, strain vba3, stronger effect = lower value 1.02 | locus YCR088W, strain abp1, stronger effect = lower value 1.02 | locus YDL005C, strain med2, stronger effect = lower value 1.05 | locus YDL035C, strain GPR1, stronger effect = lower value 1.01 | locus YDL040C, strain nat1, stronger effect = lower value 1.02 | locus YDL074C, strain BRE1, stronger effect = lower value 1.01 | locus YDL101C, strain DUN1, stronger effect = lower value 1.03 | locus YDL134C, strain PPH21, stronger effect = lower value 1.03 | locus YDL185W, strain tfp1, stronger effect = lower value 1.02 | locus YDL192W, strain arf1, stronger effect = lower value 0.987 | locus YDR001C, strain nth1, stronger effect = lower value 1.03 | locus YDR069C, strain doa4, stronger effect = lower value 1.01 | locus YDR101C, strain arx1, stronger effect = lower value 0.963 | locus YDR137W, strain rgp1, stronger effect = lower value 1.05 | locus YDR159W, strain sac3, stronger effect = lower value 1.05 | locus YDR162C, strain NBP2, stronger effect = lower value 1.01 | locus YDR195W, strain ref2 0.982 | locus YDR297W, strain sur2, stronger effect = lower value 1.02 | locus YDR318W, strain mcm21, stronger effect = lower value 1.01 | locus YDR334W, strain swr1, stronger effect = lower value 1.02 | locus YDR335W, strain msn5, stronger effect = lower value 1.01 | locus YDR388W, stronger effect = lower value 1 | locus YDR392W, strain spt3, stronger effect = lower value 1.03 | locus YDR502C, strain sam2, stronger effect = lower value 1.02 | locus YEL003W, strain gim4, stronger effect = lower value 1.02 | locus YEL037C, strain rad23, stronger effect = lower value 1.02 | locus YEL061C, strain CIN8 (second series), stronger effect = lower value 1.03 | locus YEL061C, strain CIN8, stronger effect = lower value 1 | locus YER015W, strain faa2, stronger effect = lower value 1.01 | locus YER016W, strain bim1, stronger effect = lower value 1.03 | locus YER110C, stronger effect = lower value 1 | locus YER111C, strain swi4, stronger effect = lower value 1.02 | locus YER155C, strain BEM2 (second series), stronger effect = lower value 1.03 | locus YER155C, strain BEM2, stronger effect = lower value 0.997 | locus YER167W, strain BCK2, stronger effect = lower value 0.989 | locus YFR010W, strain ubp6, stronger effect = lower value 1.01 | locus YGL078C, strain dbp3, stronger effect = lower value 1.03 | locus YGL086W, strain mad1, stronger effect = lower value 0.998 | locus YGL167C, strain pmr1, stronger effect = lower value 1.04 | locus YGL173C, strain kem1, stronger effect = lower value 1.03 | locus YGL227W, strain vid30, stronger effect = lower value 1.03 | locus YGL240W, strain doc1, stronger effect = lower value 1.02 | locus YGL248W, strain PDE1, stronger effect = lower value 1.03 | locus YGL253W, strain hxk2, stronger effect = lower value 1.01 | locus YGR135W, strain pre9, stronger effect = lower value 1.06 | locus YGR252W, strain gcn5, stronger effect = lower value 1 | locus YHR013C, strain ard1, stronger effect = lower value 1.03 | locus YHR027C, strain rpn1, stronger effect = lower value 1.02 | locus YHR079C, strain IRE1 (second series), stronger effect = lower value 0.998 | locus YHR094C, strain hxt1, stronger effect = lower value 0.991 | locus YHR129C, strain ARP1, stronger effect = lower value 1.01 | locus YHR142W, strain chs7, stronger effect = lower value 1.04 | locus YHR200W, strain rpn10, stronger effect = lower value 1 | locus YIL066C, strain RNR3, stronger effect = lower value 1 | locus YIL073C, strain SPO22, stronger effect = lower value 0.977 | locus YIL125W, strain kgd1, stronger effect = lower value 0.984 | locus YIR030C, strain dcg1, stronger effect = lower value 0.999 | locus YJL092W, strain hpr5, stronger effect = lower value 1.03 | locus YJL095W, strain BCK1 (second series), stronger effect = lower value 1.01 | locus YJL095W, strain BCK1, stronger effect = lower value 1.04 | locus YJL115W, strain asf1, stronger effect = lower value 1.04 | locus YJL129C, strain trk1, stronger effect = lower value 1.02 | locus YJL134W, strain LCB3, stronger effect = lower value 1 | locus YJL154C, strain vps35, stronger effect = lower value 1.02 | locus YJL164C, strain tpk1, stronger effect = lower value 1.02 | locus YJL166W, strain qcr8, stronger effect = lower value 1.02 | locus YJL168C, strain set2, stronger effect = lower value 1 | locus YJL187C, strain SWE1 (second series), stronger effect = lower value 1.04 | locus YJL187C, strain SWE1, stronger effect = lower value 1.02 | locus YKL009W, strain mrt4, stronger effect = lower value 1.02 | locus YKL068W, stronger effect = lower value 1 | locus YKL085W, strain MDH1 (second series), stronger effect = lower value 0.993 | locus YKL085W, strain MDH1, stronger effect = lower value 0.993 | locus YKL160W, strain elf1, stronger effect = lower value 1.02 | locus YKR001C, strain vps1, stronger effect = lower value 0.975 | locus YKR026C, strain gcn3, stronger effect = lower value 1.02 | locus YKR091W, strain srl3, stronger effect = lower value 1.03 | locus YLL001W, strain dnm1, stronger effect = lower value 1.03 | locus YLL026W, stronger effect = lower value 1.02 | locus YLL041C, strain sdh2, stronger effect = lower value 1 | locus YLR027C, strain aat2, stronger effect = lower value 1.02 | locus YLR039C, strain RIC1, stronger effect = lower value 1.05 | locus YLR058C, strain SHM2, stronger effect = lower value 1.01 | locus YLR102C, strain apc9, stronger effect = lower value 1.01 | locus YLR221C, strain rsa3, stronger effect = lower value 1.05 | locus YLR258W, strain gsy2, stronger effect = lower value 1.01 | locus YLR262C, strain YPT6 (second series), stronger effect = lower value 1.06 | locus YLR268W, strain sec22, stronger effect = lower value 0.976 | locus YLR320W, strain mms22, stronger effect = lower value 1.03 | locus YLR330W, strain CHS5, stronger effect = lower value 1 | locus YLR342W, strain FKS1, stronger effect = lower value 1.02 | locus YLR357W, strain rsc2, stronger effect = lower value 1.02 | locus YLR370C, strain arc18, stronger effect = lower value 1.02 | locus YLR371W, strain rom2, stronger effect = lower value 0.957 | locus YLR384C, strain iki3, stronger effect = lower value 1.03 | locus YLR418C, strain cdc73, stronger effect = lower value 1.05 | locus YML016C, strain PPZ1, stronger effect = lower value 1.01 | locus YML032C, strain rad52, stronger effect = lower value 0.987 | locus YML120C, strain ndi1, stronger effect = lower value 1.01 | locus YML124C, strain tub3, stronger effect = lower value 0.998 | locus YMR058W, strain fet3, stronger effect = lower value 1.01 | locus YMR078C, strain ctf18, stronger effect = lower value 1.01 | locus YMR125W, strain sto1, stronger effect = lower value 1.04 | locus YMR129W, stronger effect = lower value 1.03 | locus YMR205C, strain PFK2, stronger effect = lower value 1.05 | locus YMR223W, strain ubp8, stronger effect = lower value 1 | locus YMR231W, strain pep5, stronger effect = lower value 1.02 | locus YMR307W, strain GAS1, stronger effect = lower value 0.91 | locus YNL067W, strain RPL9B, stronger effect = lower value 1.04 | locus YNL071W, strain lat1, stronger effect = lower value 1.02 | locus YNL128W, strain TEP1, stronger effect = lower value 1.01 | locus YNL153C, strain GIM3, stronger effect = lower value 1.04 | locus YNL209W, strain ssb2, stronger effect = lower value 1.03 | locus YNL233W, strain BNI4, stronger effect = lower value 1.03 | locus YNL248C, strain rpa49, stronger effect = lower value 1.03 | locus YNL250W, strain rad50, stronger effect = lower value 1.03 | locus YNL271C, strain bni1, stronger effect = lower value 0.999 | locus YNL298W, strain CLA4, stronger effect = lower value 0.997 | locus YNL307C, strain MCK1, stronger effect = lower value 1.01 | locus YNL322C, strain KRE1 (second series), stronger effect = lower value 1.03 | locus YNR049C, strain mso1, stronger effect = lower value 1.02 | locus YNR052C, strain pop2, stronger effect = lower value 1.04 | locus YOL012C, strain htz1 0.777 | locus YOL147C, strain pex11, stronger effect = lower value 0.991 | locus YOR001W, strain rrp6, stronger effect = lower value 1.03 | locus YOR061W, strain CKA2, stronger effect = lower value 1.01 | locus YOR069W, strain VPS5, stronger effect = lower value 1.01 | locus YOR070C, strain gyp1, stronger effect = lower value 1.02 | locus YOR080W, strain dia2, stronger effect = lower value 1.02 | locus YOR083W, strain WHI5, stronger effect = lower value 1.02 | locus YOR106W, strain vam3, stronger effect = lower value 1.05 | locus YOR136W, strain idh2, stronger effect = lower value 1.01 | locus YOR144C, strain elg1, stronger effect = lower value 0.997 | locus YOR184W, strain ser1, stronger effect = lower value 0.967 | locus YOR265W, strain rbl2, stronger effect = lower value 1.03 | locus YOR270C, strain vph1, stronger effect = lower value 1.04 | locus YOR290C, strain snf2, stronger effect = lower value 1.03 | locus YOR316C, strain cot1, stronger effect = lower value 1.01 | locus YPL051W, strain arl3, stronger effect = lower value 1.03 | locus YPL055C, strain LGE1, stronger effect = lower value 1.01 | locus YPL078C, strain atp4, stronger effect = lower value 1 | locus YPL106C, strain sse1, stronger effect = lower value 1.02 | locus YPL240C, strain hsp82, stronger effect = lower value 1.01 | locus YPL241C, strain CIN2, stronger effect = lower value 0.996 | locus YPR119W, strain clb2, stronger effect = lower value 0.995 | locus YPR141C, strain kar3, stronger effect = lower value 0.99 | locus YPR163C, strain tif3, stronger effect = lower value 0.992 | locus YPR167C, strain met16, stronger effect = lower value 1.01 | strain wtn01, stronger effect = lower value 0.965
